Bioassay records (PubChem)
In the library only some 2.5% were active in any assay of this set; here they are far more common.
Pol eta inh: DNA polymerase eta (human) inhibition; 1.2% of 390,000 active; recombinant Pol eta, fluorescent DNA replication assay; AID 588591; Potency, µM (top dose mostly 114 µM), for the others: at the top dose activity change, negative = inhibition, hits mostly inhibitors; further: on the % scale 0 is the no-effect control and ±100 the full control effect
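Pol eta (10 nM) was preincubated with compounds for 15 min at room temperature, after which fluorescent replication substrate (50 nM final) was added to start the reaction. Fluorescence was read kinetically at 0 and 10 min.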
POLK inh: blocks human DNA polymerase kappa activity | purified Pol kappa, fluorescent DNA synthesis assay, 10 min | 0.53% of 400,000 active | AID 588579 | Q9UBT6 | Potency, µM (highest dose often 107 µM), for inactives: at the highest dose activity, negative = inhibition, hits mostly inhibitors; further: on the % scale 0 is the no-effect control and ±100 the full control effect
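10 nM Pol kappa preincubated 15 min at room temperature with compounds, then reaction started with substrate at 50 nM final. Fluorescence read kinetically at 0 and 10 min; buffer-only wells served as negative control.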
WRN helicase inh: blocks human WRN helicase; 0.46% of 360,000 active; WRN helicase unwinding, fluorescent forked duplex, kinetic; Potency, µM (series often up to 114 µM), inactives show at the top dose activity change, negative = inhibition, actives largely listed as inhibitors; AID 651768; further: on the % scale 0 is the no-effect control and ±100 the full control effect; nearly all actives have a fitted effect of over 55% in size
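Fluorescence dequenching readout, ex 525 nm/em 598 nm, kinetic mode: forked duplex DNA (100 nM final) with adjacent fluorophore and quencher unwound by WRN (20 nM final) with 2 mM ATP. Compound preincubation 15 min, room temperature.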
L3MBTL1 inh: L3MBTL1 (human) inhibition | Q9Y468 | AlphaScreen L3MBTL1–H3K9me1 peptide binding | Potency, µM (top dose mostly 57.1 µM), for inactives: at the highest dose activity, negative = inhibition, hits mostly inhibitors | 0.66% of 230,000 active; further: on the % scale 0 is the no-effect control and ±100 the full control effect; nearly all actives have a fitted effect of over 60% in size
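AlphaScreen assay: L3MBTL1 (50 nM final) was preincubated 30 min at room temperature with biotinylated H3(1-15)K9me1 peptide (75 nM final), then 30 min with library compounds; streptavidin donor and nickel chelate acceptor beads (10 ug/mL final) added, 30 min dark.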
Pol beta inh: inhibitors of human DNA polymerase beta; Potency, µM (highest dose often 114 µM), inactives show top-dose activity change, negative = inhibition, actives largely listed as inhibitors; Pol beta primer extension/strand displacement, fluorescence kinetic; 1.3% of 340,000 active; P06746; further: on the % scale 0 is the no-effect control and ±100 the full control effect
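Enzyme-only controls used 10 nM Pol beta; buffer lacking enzyme served as negative control. Compound preincubated 15 min, then 50 nM substrate added; 0 and 10 min reads at room temperature.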
Pol iota inh: inhibitors of human DNA polymerase iota | Potency, µM (top dose mostly 115 µM), inactives show at the top dose activity, negative = inhibition, hits mostly inhibitors | 1% of 390,000 active | Pol iota fluorescent replication assay, 10 min | Q9UNA4
Target sequence (Q9UNA4 whole entry, looked up): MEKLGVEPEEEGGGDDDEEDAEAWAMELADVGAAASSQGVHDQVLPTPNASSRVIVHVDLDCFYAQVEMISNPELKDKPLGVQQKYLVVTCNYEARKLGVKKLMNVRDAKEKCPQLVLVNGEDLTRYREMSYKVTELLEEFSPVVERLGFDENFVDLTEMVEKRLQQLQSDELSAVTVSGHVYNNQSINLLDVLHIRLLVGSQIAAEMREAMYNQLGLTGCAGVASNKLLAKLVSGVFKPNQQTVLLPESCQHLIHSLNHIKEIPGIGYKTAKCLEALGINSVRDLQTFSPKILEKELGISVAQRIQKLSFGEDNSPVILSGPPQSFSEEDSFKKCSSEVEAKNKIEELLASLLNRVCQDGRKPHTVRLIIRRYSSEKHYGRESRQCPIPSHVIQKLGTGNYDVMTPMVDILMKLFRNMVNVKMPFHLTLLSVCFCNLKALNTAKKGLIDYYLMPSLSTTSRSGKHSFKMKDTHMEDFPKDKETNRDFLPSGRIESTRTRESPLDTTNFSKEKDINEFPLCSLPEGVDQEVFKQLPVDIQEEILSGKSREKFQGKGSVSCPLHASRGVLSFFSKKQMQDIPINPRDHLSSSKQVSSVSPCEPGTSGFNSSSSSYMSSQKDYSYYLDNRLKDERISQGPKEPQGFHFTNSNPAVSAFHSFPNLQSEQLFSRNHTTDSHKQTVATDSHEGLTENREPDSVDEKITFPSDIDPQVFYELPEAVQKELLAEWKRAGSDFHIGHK
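Pol iota at 10 nM preincubated 15 min with compounds at room temperature; reaction started with fluorescent substrate, 50 nM final. Fluorescence read kinetically at 0 and 10 min; buffer-only wells as negative control.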
Numbers without * were called inactive; u = inconclusive; x = no result shown; ! = not confirmed by another sample; [ ] = another dose, or the depositor's remark. The call rests on the fitted dose curve; in most records, active means well fitted curve in the direction sought with a large enough effect; inconclusive means small, poorly fitted or top-dose-only effect, or another doubt; inactive means no such curve, though single readings can be large; an effect the other way counts as inactive or inconclusive. Potency means the concentration at half of the fitted maximal effect.

SMILES	Pol eta inh	POLK inh	WRN helicase inh	L3MBTL1 inh	Pol beta inh	Pol iota inh
COc1ccc(-c2cc(=O)c3c(C)cc(O)cc3o2)cc1	u	u	u	x	x	20µM*
CCOC(=O)c1cc2c(=O)n3cccc(C)c3nc2n(C)c1=N	x	x	x	-1%	79µM*	x
CCCOc1ccc(/C=N/NC(=O)CSc2ccccn2)cc1OC	-12%	-22%	-6%	6%	79µM*	18%
NS(=O)(=O)c1ccc(N=Nc2c(=O)[nH]n3c(=O)c4c([nH]c23)CCCC4)cc1	-25%	-24%	-22%	-1%	2%	35%
CCCCN(C(=O)c1cc(-c2ccc(F)cc2)nc2ccccc12)c1c(N)n(CCCC)c(=O)[nH]c1=O	-3%	-17%	9%	-6%	x	25%
CCN(CC)c1ccc(C(=O)O)cc1	-3%	-6%	-5%	0%	-3%	-6%
COc1cc(OC)c(NC(=O)CCNS(=O)(=O)c2ccc3c(c2)CC(C)N3C(C)=O)cc1Cl (stereo not drawn)	-15%	4%	-8%	x	26%	24%
CCC(C)c1ccc(OCC(=O)Nc2ccc3c(c2)C(=O)NC3=O)cc1 (stereo not drawn)	-13%	3%	-12%	x	35µM*	17%
COC(=O)C1=C(C)N(Cc2ccco2)C(=O)C1	13µM*	45µM*	-35%[57.1 µM]	x	-17%	11µM*
CCOc1cccc(C(=O)c2ccc(O)c(O)c2O)c1	x	4.5µM*	x	x	x	x
COc1ccc(CSc2ccc(S(=O)(=O)N3CCCC3)cn2)cc1F	-18%	x	4%	x	x	x
Cc1ccc(CNCCC2=CCCCC2)cc1	-10%	-5%	-4%	x	14%	-20%[58.9 µM]
O=C(O)Cc1sc(Nc2cccc3ccccc23)nc1-c1ccc(Cl)cc1	79µM*	-13%	-19%[11.6 µM]	x	u	178%
O=C(Nc1cccc(F)c1)C1CCCN1C(=O)OCc1ccccc1 (stereo not drawn)	-6%	-3%	3%	x	43%	-12%
COC(=O)c1ccc(COc2ccccc2/C=N/Nc2cccc(C(=O)O)c2)cc1	79µM*	u	-17%	-14%	-3%	u
COc1cc(/C=C2\SC(=Nc3ccccc3)NC2=O)cc(Cl)c1O	u	-14%	u	x	56µM*	-11%
N#C/C(=C\c1ccc(O)c(O)c1)C(=O)Nc1ccccc1	13µM*!	u	u	-21%	-2%[57.1 µM]	56µM*
O=C(Nc1cccc(Cl)c1)c1ccc(=O)[nH]n1	-30%	-5%	-27%	x	4%	18µM*
CC(=O)Nc1cc(-c2cccc(C(=O)NCCN(C)C)c2)cn2c(-c3cccc(C(F)(F)F)c3)cnc12	x	x	79µM*	x	x	x
Cc1c2cn[nH]c(=O)c2c(C)n1-c1ccccc1	-22%	6%	-1%	x	2%	19%
COC(=O)c1ccc(CSc2nc3sc(C(=O)O)c(C)c3c(=O)[nH]2)cc1	-10%	0%	-18%	1%	0%	-16%
CCOc1ccccc1N(CC(=O)N1CCC(C)CC1)S(=O)(=O)c1ccc(C)cc1	-18%	-7%	u	x	-5%	9%
Cn1c(SCC(=O)Nc2ccc(N3CCOCC3)c(Cl)c2)nnc1C(O)c1ccccc1 (stereo not drawn)	-14%	2%	1%	-7%	-3%	12%
Cc1oc2cc3oc(=O)c(CCC(=O)NCCC(=O)O)c(C)c3cc2c1C	56µM*	-4%	-10%	x	1%	3%
Clc1ccc(N=c2ssnc2Cl)cc1	-16%	-4%	79µM*	-19%	16%	u
SMILES	Pol eta inh	POLK inh	WRN helicase inh	L3MBTL1 inh	Pol beta inh	Pol iota inh
O=C(OCc1ccc(F)cc1)c1cccnc1Cl	-21%	0%	-2%	x	-1%	12%
CCOC(=O)c1cc2c(=O)n3ccccc3nc2n(Cc2ccco2)c1=NC(=O)c1cccc(Br)c1	1%	2%[60.1 µM]	x	x	22µM*	40µM*
O=C(NC1CC1)c1ccc2nc(-c3ccco3)c(-c3ccco3)nc2c1	x	22µM*	x	x	x	10µM*
O=C(CCc1ccccc1)Nc1ccc(F)c([N+](=O)[O-])c1	-20%	-6%	-6%	x	7%	-16%
COC(=O)CN(c1ccc2c(c1)OCO2)S(C)(=O)=O	-5%	-5%	-2%	1%	6%	2%
O=c1c2cc(N3CCOCC3)ccc2[nH]c(=S)n1Cc1ccco1	89µM*	79µM*	u	u	u	10µM*
CCOC(=O)C1=C(CSc2nc3c(cc2C#N)CN(C)CC3)OC(N)=C(C#N)C1c1ccc(Cl)cc1 (stereo not drawn)	u	u	u	-17%	19%	u
CCOC(=O)c1[nH]c(C)c(C(=O)/C=C/c2ccc(C(=O)O)cc2)c1C	22µM*	-14%	-17%	x	39%	-14%
COc1ccc(C(=O)/C(=C\c2ccco2)N2C=CC=CC2=C(C#N)C#N)cc1	u	-3%	u	-4%	-3%	u
Cc1cc(C)cc(OCC(=O)NCC2(N3CCOCC3)CCCCC2)c1	5%	-1%	x	x	-1%	-11%
Cc1ccc(C(=O)CC(SCC(=O)O)c2ccc([N+](=O)[O-])cc2)cc1 (stereo not drawn)	-25%	3%	-12%	-9%	-7%	10µM*
O=C(NCC1CCCO1)c1ccc(Cn2c(=S)[nH]c3ccccc3c2=O)cc1 (stereo not drawn)	7%	-20%	4%	x	-2%	110%
COc1ccc(-c2cc(NC=O)c3ncc(-c4cc(OC)c(OC)c(OC)c4)n3c2)cc1	x	x	79µM*	x	x	x
O=S1(=O)NC(=NCC(c2ccco2)N2CCCCC2)c2ccccc21 (stereo not drawn)	2%	-4%	-5%	2%	23%	-17%
CC(OC(=O)c1ccc(-n2cnnn2)cc1)C(=O)Nc1ccccc1F (stereo not drawn)	1%	-7%	1%	0%	x	11%
O=C(O)c1cccc(NC(=S)N/N=C/c2cccc(O)c2)c1	-19%	-11%	-15%	16%	2%	51%
Cc1ccc2nc3sc(C(=O)Nc4c(C)[nH]c(=O)[nH]c4=O)c(N)c3cc2c1	u	-26%	-32%	4%	50µM*	4%
Cn1cc(Br)c(C(=O)N2CCCCCC2)n1	-8%	15%	10%	x	1%	42%
COc1ccc(C(=O)COC(=O)CN2CC(=O)Oc3ccccc32)cc1Br	-10%	-7%	7%	x	u	25µM*
